# TROY NFkB inh: inhibitors of TROY-driven NF-kB signaling, primary screen, Q293 LMP1-TROYcd cells, NF-kB luciferase, uHTS | Q293 LMP1-TROYcd NF-kB luciferase reporter, 4 h | inhibition, % at 10 µM | 360,000 tested, 0.98% active;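 active = compounds whose plate-normalised and pattern-corrected inhibition of the luciferase reporter signal at the single screening dose is 50% or more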
# KKLEB tox: cytotoxicity in KKLEB CF airway cells, primary screen, cytotoxicity control for CF NF-kB inhibitor project, cell-based, uHTS, fluorescence assay plates; KKLEB CF airway cells viability, ATPlite luminescence, overnight; stronger effect = lower value; cells stimulated with P. aeruginosa culture filtrate; activity change (cytotoxicity), % at 5 µM; 360,000 tested, 0.36% active; AID 602141, 2011;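 active = corrected activity change at or below -50% at 5 µM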
# CF NFkB inh: inhibitors of PAF-induced NF-kB signaling, primary screen, cell-based, GFP fluorescence, uHTS | AID 588850, 2011 | inhibition, % at 5 µM | KKLEB NF-kB-GFP reporter, GFP fluorescence overnight | 360,000 tested, 0.86% active;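 active = at least 50% inhibition at 5 µM, scaled per plate between neutral and stimulator controls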;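 also: PAF is a Pseudomonas aeruginosa culture filtrate used as stimulus; plate controls were PAF-stimulated DMSO wells for no effect and unstimulated DMSO wells for full effect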
# HIF-2a inh: HIF-2a reporter inhibitors, primary screen, luminescence, 786-0 RCC cells; 786-0 RCC cells HIF-2a reporter, luciferase luminescence, overnight; inhibition, % at 18.8 µM; 360,000 tested, 0.72% active; AID 624352, 2012;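 active = inhibition of the luminescence signal of 40% or more relative to plate controls, in a single-dose primary screen at 18.75 µM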
# TWEAK Fn14 block: inhibitors of TWEAK-Fn14 signaling, primary screen, luciferase reporter cells, uHTS | 360,000 tested, 2% active | TWEAK-stimulated Fn14 reporter cells, luciferase luminescence, 8 h | AID 1159606, 2016 | inhibition, % at 10 µM; in the data active = inhibition above about 50%
# Peg3 promoter: Peg3 promoter-driven luciferase inhibitors, primary screen, cell-based, HeLa, luciferase luminescence | HeLa PEG-Prom luciferase reporter, overnight | inhibition, % at 20 µM | 360,000 tested, 1.7% active | AID 588405, 2011;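 active = inhibition of at least 50% at 20 µM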
# An asterisk follows results filed as active; . = no result shown. Most compounds without a hit are left out; they make up all but 4% or so of the library.
SMILES,TROY NFkB inh,KKLEB tox,CF NFkB inh,HIF-2a inh,TWEAK Fn14 block,Peg3 promoter
Cc1ccccc1N=C1NN=C(c2ccccc2F)CS1,57*,7,-25,-122,68*,-190
CCC(=O)Nc1cc2nn(-c3ccccc3)nc2cc1Cl,10,-24,6,-147,52*,-161
O=C(Nc1cccc(Cl)c1)c1ccc(S(=O)(=O)NCC2CCCO2)cc1 (stereo not given),4,-19,19,1,63*,0
Cc1ccc(F)cc1CNC(=O)c1cc(COc2ccc3ncccc3c2)on1,46,-27,30,10,75*,15
O=C(/C(N=Nc1cccc(C(F)(F)F)c1)=C(/O)c1cccs1)C(F)(F)F,9,-15,30,-247,57*,-137
Cc1cc(C(=O)COC(=O)c2ccc(Cl)c(S(N)(=O)=O)c2)c(C)n1CC1CCCO1 (stereo not given),72*,-2,5,-92,64*,-197
N#CC(C#N)=Cc1cc2ccccc2nc1N1CCOCC1,28,-2,-23,8,35,4
C=CC[C@H](CC(=O)N[C@H](CO)Cc1ccccc1)C(=O)N[C@@H](COC(=O)[C@@H](CC=C)CC(=O)OC(C)(C)C)Cc1c[nH]c2ccccc12,27,9,2,7,24,63*
CCc1ccc(CNC(=O)c2cc3c(C)nc4ccccc4c3o2)cc1,45,18,-28,-12,58*,15
Cc1ccc(/C=C2\SC(=S)N(CCC(=O)N3CCCCC3)C2=O)cc1,10,11,17,22,-18,20
COCc1c(C#N)c(NCCc2ccc(F)cc2)nc(C)c1[N+](=O)[O-],-7,0,-11,5,1,19
Cc1ccc(-c2nnc(NCc3nc4ccccc4[nH]3)c3ccccc23)cc1S(=O)(=O)N1CCOCC1,5,-15,-16,-9,66*,65*
COc1cccc(/C=C/c2ccc3cccc(O)c3n2)c1OC,48,-23,-63,-313,82*,90*
O=C(c1cc(-c2ccccc2)nc2ccccc12)N1N=C(C(F)F)CC1(O)C(F)F (stereo not given),11,4,7,10,-6,19
CN(C)c1cc(Nc2cccc(O)c2)c([N+](=O)[O-])c2nonc12,-3,10,-62,22,-21,19
CCOc1cc(/C=N/NC(=O)c2cc(-c3cccc(OC)c3)nc3ccccc23)ccc1O,58*,-2,-3,-19,78*,-4
CC(=O)c1c(NCc2ccccc2)nc(=O)n(-c2ccccc2)c1C,-16,8,-3,-90,4,-99
O=C(Nc1nccs1)c1ccc(Br)c(S(=O)(=O)N2CCCC2)c1,4,-6,22,-56,97*,-27
CCOC(=O)C1CCN(C(=O)COC(=O)CSc2ccc(C(N)=O)cc2[N+](=O)[O-])CC1,1,8,13,14,3,13
CCOc1cccc(C(=O)Nc2nc(-c3ccc(S(=O)(=O)N4CCOCC4)cc3)cs2)c1,50*,-11,14,22,36,29
N/C(=N\OC(=O)c1ccc(Cl)c([N+](=O)[O-])c1)c1ccccn1,-1,-10,-16,-29,2,42
Cc1nn(Cc2ccc(Cl)cc2)c(C)c1NC(=O)c1noc2c1CCc1ccccc1-2,57*,-12,-7,-10,69*,19
CC1(c2ccccc2)NC(=O)N(CC(=O)NCCC2=CCCCC2)C1=O (stereo not given),57*,-5,1,16,2,14
CCC(C)n1c(NC(=O)c2ccccc2)c(C#N)c2nc3ccccc3nc21 (stereo not given),58*,11,0,17,42,29
Cc1ccc(N/C=C(\C2OC(=O)c3ccccc32)[N+](=O)[O-])c(C)c1 (stereo not given),7,3,-25,1,44,16
SMILES,TROY NFkB inh,KKLEB tox,CF NFkB inh,HIF-2a inh,TWEAK Fn14 block,Peg3 promoter
COc1ccc(-c2cc(=O)oc3cc(OC(C)C(=O)NC4CC4)ccc23)cc1 (stereo not given),-17,4,1,11,-9,23
CSc1ccc2c(c1)C(N1CCN(C)CC1)Cc1ccc(F)cc1S2 (stereo not given),15,-25,11,-14,-72,115*
CCN=c1scc(-c2cccs2)n1/N=C/c1cc(OC)ccc1O,34,-4,-9,-258,62*,-302
N=c1n(CCN2CCCCC2)c2ccccc2n1CC(O)c1cccc(Br)c1 (stereo not given),19,-23,20,-7,22,110*
COc1ccc(S(=O)(=O)N2CCCCC2c2cc(C(=O)N3CCOCC3)no2)cc1 (stereo not given),0,16,-38,-2,14,13
COc1cc(/C=C/c2noc(-c3ccccc3O)n2)cc(OC)c1OC,-33,1,-20,-88,-59,-101
CC(C)N1C(=O)S/C(=C/c2ccc3c(c2)n(C)c(=O)n3C)C1=O,-59,5,-60,-82,-5,-56
COc1ccc(NC(=O)c2ccc(Cl)c(S(=O)(=O)N3CCc4ccccc4C3)c2)cn1,53*,-12,15,16,86*,26
O=C(NCCCl)NNc1c(Cl)cc(Cl)cc1Cl,72*,-5,5,-111,51*,-110
COCCn1nnnc1C(c1cc2cc(OC)c(OC)cc2[nH]c1=O)N1CCN(c2ccc(O)cc2)CC1 (stereo not given),-2,-5,7,18,2,2
Cc1ccc2c(C)nc(Nc3nc(CSc4nc5ccccc5[nH]4)cc(=O)[nH]3)nc2c1,68*,-58*,99*,-28,96*,109*
O=C(CC(CC(=O)c1ccc(Cl)cc1)c1ccccc1C(=O)O)c1ccc(Cl)cc1,-34,-11,6,4,-12,9
CN(C(=O)c1cccc(NC(=O)Cc2ccc(NC(=O)C3CCCN(C(=O)CCc4ccccc4)C3)cc2)c1)C1CCCC1 (stereo not given),47,7,14,3,53*,39
COc1ccc(NC(=O)C#Cc2ccccc2)cc1OC,-3,-14,27,-52,95*,-192
CN(C)CCOc1ncnc2c1oc1ccccc12,-13,-4,-18,-16,-12,8
OC[C@@H]1CN(Cc2ccc(-c3ccccc3)cc2)C[C@H](n2cnc3c(Nc4ccccc4)ncnc32)O1,39,11,14,-42,92*,36
Cc1ccc(C(=O)Nc2ncc(C)s2)o1,-54,5,-6,-127,28,-219
COc1cc2c(cc1OC)[C@H](C)N(C(=S)Nc1ccc(F)cc1)CC2,-33,4,-2,15,3,13
O=C(Nc1ccc(F)cc1)c1cccc2ccccc12,1,-1,-22,-111,-11,-33
NC(=O)C1CCN(C(=O)c2ccc(Cl)c(S(=O)(=O)N3CCc4ccccc43)c2)CC1,8,8,0,10,-19,5
O=C(O)CC/C(=C\c1ccc2c(c1)OCO2)c1nc2ccccc2s1,17,3,-18,-2,13,0

# Compound activity (PubChem BioAssay)
